A selection: hits, their analogues and other compounds. The true share with any hit is near 2%.
Abeta rescue: compounds reversing amyloid beta toxicity in yeast; yeast expressing A-beta42, growth rescue, OD600, 48 h; response scale: 0% DMSO, 100% iron-clioquinol control; Potency, µM (top dose mostly 46.1 µM), actives largely listed as activators; 410,000 tested, 0.063% active; AID 1347071; further: nearly all actives have a fitted effect of over 55% in size
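Growth rescue measured by 600 nm absorbance after 48 h yeast culture at 30 C with compound. Values normalized between DMSO and an equimolar ferric chloride plus clioquinol control.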
aSyn yeast inh: rescues yeast growth from alpha-synuclein toxicity; Yeast expressing alpha-synuclein, growth rescue, BacTiter-Glo, 24 h; 370,000 tested, 0.14% active; AID 652106; Potency, µM (top dose mostly 46.1 µM), most hits filed as activators; further: nearly all actives have a fitted effect of over 65% in size
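Rescue of yeast growth: cells expressing toxic alpha-synuclein, induced in galactose at OD600 0.02, incubated with compound 24 h at 30 C. ATP luminescence quantified growth; inhibitors of toxicity appear as activators.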
LDHA block: inhibitors of human lactate dehydrogenase A. P00338. purified LDHA, NADH/diaphorase-resazurin fluorescence; hits give low values. activity change, % (values are at about 110 or 230 µM). 480,000 tested, 0.15% active; in the data active means activity change below about -30%; inconclusive means mostly about -25% to -30%
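Human LDH5 at 2 nM final in Tris HCl pH 7.4 with 0.06 mM NADH and 0.2 mM pyruvate, reacted 5 minutes at room temperature. Remaining NADH coupled via diaphorase/resazurin; resorufin fluorescence read at 0 and 20 minutes, normalized to enzyme-free and DMSO wells.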
IDH1 R132H inh: human IDH1 R132H inhibition; AID 602179; Potency, µM (doses to about 76.6 µM), hits mostly inhibitors; 390,000 tested, 0.093% active; IDH1-R132H enzyme, NADPH consumption, diaphorase/resazurin fluorescence; O75874; further: nearly all actives have a fitted effect of over 65% in size
Target sequence (O75874 whole entry R132H, stated change not applied): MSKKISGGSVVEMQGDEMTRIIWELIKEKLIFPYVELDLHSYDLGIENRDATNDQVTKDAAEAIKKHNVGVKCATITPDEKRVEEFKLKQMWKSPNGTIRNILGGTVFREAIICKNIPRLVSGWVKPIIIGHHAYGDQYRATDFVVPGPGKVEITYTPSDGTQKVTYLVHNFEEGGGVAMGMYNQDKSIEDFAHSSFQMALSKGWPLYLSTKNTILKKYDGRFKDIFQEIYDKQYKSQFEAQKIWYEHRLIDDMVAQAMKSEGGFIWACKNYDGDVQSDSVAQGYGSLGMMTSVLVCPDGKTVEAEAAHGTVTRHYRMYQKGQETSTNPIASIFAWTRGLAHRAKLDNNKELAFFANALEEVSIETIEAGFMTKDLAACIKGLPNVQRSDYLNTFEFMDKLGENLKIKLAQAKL
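IDH1-R132H (0.5 ug/mL dispensed) in pH 7.5 Tris buffer was preincubated 30 min with compound, then given a substrate mix of 0.016 mM NADPH and 2 mM alpha-KG for 80 min at room temperature; remaining NADPH was read by diaphorase/resazurin fluorescence.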
FUS yeast rescue: suppressors of FUS proteinopathy in yeast; S. cerevisiae FUS-expressing, growth rescue, OD600, 24 h; Potency, µM (titrated, usually from 76.6 µM), actives largely listed as activators; 390,000 tested, 0.24% active; AID 1347120; further: nearly all actives have a fitted effect of over 55% in size
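Read-out: OD at 600 nm after 24hr at 30C, reporting rescue of FUS-induced yeast toxicity. Cells at OD 0.005 in galactose (2%) minimal medium; compounds tested in a dilution series; CP55940 titration from 92uM final as control.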
TDP43 rescue: inhibitors of TDP-43 toxicity in yeast. TDP-43 expressing yeast growth rescue, BacTiter-Glo, 24 h. Potency, µM (series often up to 46.1 µM), actives largely listed as activators. 410,000 tested, 1.8% active. AID 652104; further: nearly all actives have a fitted effect of over 50% in size
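Yeast cells expressing TDP-43 under galactose induction are exposed to compounds for 24 hr at 30 deg C. BacTiter-Glo luminescence measures growth, so protective compounds score as activators.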
A number is an active result; – = inactive; ? = inconclusive; · = no result shown. Unless noted, the call rests on the fitted dose curve; in most records, active means well fitted curve in the direction sought with a large enough effect; inconclusive means small, poorly fitted or top-dose-only effect, or another doubt; inactive means no such curve, though single readings can be large; an effect the other way counts as inactive or inconclusive.

SMILES	Abeta rescue	aSyn yeast inh	LDHA block	IDH1 R132H inh	FUS yeast rescue	TDP43 rescue
COCC(=O)N1CCN(c2oc(-c3ccc(C)cc3)nc2S(=O)(=O)c2ccc(F)cc2)CC1	·	·	-36	·	·	·
CC(C)NC(=S)N/N=C/C1CCCCC1	·	·	–	·	·	·
Cc1ccc(C(=O)NCC(=O)N(C)Cc2ccc(Cl)cc2Cl)s1	–	–	–	–	–	8.9µM
O=c1[nH]nc(CNc2ccc(C(F)(F)F)cc2)c2ccccc12	–	–	–	–	–	–
COc1ccc(S(=O)(=O)NCCc2csc(-c3ccc(F)cc3)n2)cc1	–	·	–	–	–	16µM
Oc1ccccc1NCC(O)Cn1ccc2ccccc21 (configuration not stated)	–	–	–	–	?	–
COc1ccc(-c2nn3c(-c4ccc(C(C)(C)C)cc4)nnc3s2)cc1OC	·	·	–	·	·	·
O=C(NCc1ccc2c(c1)OCO2)c1ccc2c(c1)OCCO2	?	–	–	–	–	25.1µM
c1ccc(-n2nnnc2-c2cnc(-c3cccnc3)nc2-c2cccs2)cc1	–	–	–	–	?	32µM
Clc1cccc(-n2cc(-c3ccccc3)c3c(NC4CCCC4)ncnc32)c1	–	·	–	–	–	–
Cc1cccc(OCC(O)CN(Cc2ccccc2)Cc2ccccc2)c1 (configuration not stated)	·	·	–	·	·	·
COC(=O)c1cc(C(=O)OCC(=O)Nc2ccccc2OC(F)F)cc([N+](=O)[O-])c1	–	–	–	–	–	22µM
Cc1c(C(=O)Nc2cccc(C(F)(F)F)c2)sc2c1C(c1cccc(O)c1)CC(=O)N2 (configuration not stated)	·	·	–	·	·	·
O=C(CNCc1ccccc1)Nc1ccccc1-c1ccccc1	–	–	–	–	–	–
CCOc1ccccc1NC(=O)CSc1nnc2c3cc(-c4ccc(Cl)cc4)nn3ccn12	·	·	–	·	·	·
Cc1cccc[n+]1Cc1ccccc1	·	·	–	·	·	·
O=C(Nc1ccccc1)OCCc1ccccc1	–	–	–	·	–	35µM
O=C(COc1ccccc1Cl)Nc1cccc(S(=O)(=O)N2CCCC2)c1	–	–	–	–	–	18µM
Cc1ccc(-n2c(SCC(=O)Nc3ccc(S(=O)(=O)Nc4cc(C)nc(C)n4)cc3)nnc2-c2ccc(C(C)(C)C)cc2)cc1	·	·	·	·	22µM	·
CCN(CC)c1ccc(C(=O)Nc2ccccc2)cc1[N+](=O)[O-]	–	–	–	–	–	25µM
COc1cccc(/C=C/C(=O)c2cccc([N+](=O)[O-])c2)c1OC	–	–	–	–	–	11.2µM
Cc1ccc(SCC(=O)Nc2nccs2)cc1	–	–	–	–	–	11µM
CCN(CC)CCCN(C(=O)c1ccc(OC)cc1)c1nc(-c2ccc(OC)cc2)cs1	–	–	–	–	–	–
COc1ccc(Nc2nc(N)nc(CSc3nc4cc(OC)ccc4s3)n2)cc1	–	·	–	–	?	20µM
Cc1noc(C)c1-c1ccc(C(=O)NCCN2CCOCC2)c2occc12	–	–	–	·	–	–
SMILES	Abeta rescue	aSyn yeast inh	LDHA block	IDH1 R132H inh	FUS yeast rescue	TDP43 rescue
CC(=O)N(c1ccc(N(C(C)=O)S(=O)(=O)c2cccs2)cc1)S(=O)(=O)c1cccs1	–	–	-88	–	–	–
CC(=O)Nc1ccc(NC(=O)C(C)Br)cc1 (configuration not stated)	·	·	–	·	·	·
CCn1c(SCC(=O)Nc2cccc(NC(C)=O)c2)nnc1-c1ccco1	–	–	–	–	–	–
C[C@H](CO)N1C[C@H](C)[C@@H](CN(C)S(=O)(=O)c2ccc(Cl)cc2)Oc2ccc(NS(=O)(=O)c3ccccc3)cc2CC1=O	–	–	–	–	10µM	–
CCc1cccc(NC(=O)c2cccc3c2C(=O)N(CC2CCCO2)C3)c1 (configuration not stated)	–	–	–	–	–	18µM
COc1ccc(-n2nc([N+](=O)[O-])c(=NCCc3ccc(C)cc3)n2O)cc1	–	–	–	–	–	?
CCN1CCN(c2nc(SC)nc(-c3ccc(Cl)cc3)c2C#N)CC1	·	·	–	·	·	·
COc1nc2ccccc2nc1N1CCC(C(=O)Nc2ccc(C)c(Cl)c2)CC1	·	·	–	·	·	·
COc1ccc(Br)cc1S(=O)(=O)NCC(C)CN1CCCC1 (configuration not stated)	·	·	–	·	·	·
COCc1ccc(C(=O)N2CCCC(C(=O)c3cc(F)ccc3F)C2)s1 (configuration not stated)	–	–	–	–	–	11µM
Cc1ccc(-c2nc3ccc([N+](=O)[O-])cc3[nH]2)cc1	–	–	–	–	–	17.8µM
O=C(CSc1ncccn1)NCc1ccc(F)cc1	–	–	–	–	–	16µM
O=Cc1cc(O)ccc1Br	·	·	–	·	·	·
COc1ccc(CCNC(=O)CSc2nc(Cl)nc3nc[nH]c23)cc1	·	·	–	·	·	·
Cc1nn(C)c(C)c1CC(=O)Nc1nc(-c2ccc(Cl)cc2Cl)cs1	·	·	–	·	·	·
OC(COc1ccc(OCC(O)CN(Cc2ccccc2)Cc2ccccc2)cc1)CN(Cc1ccccc1)Cc1ccccc1 (configuration not stated)	·	·	–	·	·	·
O=C1CC(c2nc3ccccc3n2Cc2c(F)cccc2Cl)CN1c1cccc(C(F)(F)F)c1 (configuration not stated)	–	·	–	·	–	25.1µM
O=C(COC(=O)c1c(Cl)cccc1Cl)Nc1ccccc1Br	–	–	–	–	·	14µM
COc1cc(CNC(=O)c2ccc3c(c2)NC(=O)CCS3)ccc1OCc1ccccc1	·	·	–	·	·	·
CSc1ccccc1NC(=O)CN(C)C(C)C(=O)NCc1ccc2c(c1)OCO2 (configuration not stated)	–	–	-46.6	–	–	–
Cn1c(SCC(=O)NCc2ccco2)nnc1-c1cccc(NC(=O)c2ccccc2)c1	·	–	–	·	·	·
N#CC(=Nc1ccccc1)c1ccccc1	–	–	–	–	–	–
O=C(NCCc1ccccc1)c1ccc(CS(=O)(=O)c2ccc(Cl)cc2)o1	–	–	–	–	–	–
C#CCNC(=O)C[C@H]1C[C@@]2(C(=O)OC)C(=C[C@H](C(C)(C)C)O[C@@H]2C)N(Cc2ccc(Cl)cc2Cl)C1=O	·	·	·	·	18µM	·
CN1OC[C@@H]2CN(C(=S)NCCc3ccccc3)[C@H](c3ccccc3Br)C[C@@H]21	–	–	–	·	–	13µM
O=C1CN(C(=O)c2ccc(S(=O)(=O)N3CCCC3)cc2)C(c2ccccc2)c2cc(Cl)ccc2N1 (configuration not stated)	–	·	–	–	?	–
CCC(Sc1nc2ccsc2c(=O)n1Cc1ccc(C(=O)O)cc1)C(=O)Nc1ccc(Cl)cc1 (configuration not stated)	–	–	–	?	35µM	–
Cc1ccc(C(=O)COC(=O)CC23CC4CC(CC(O)(C4)C2)C3)s1	·	·	–	·	·	·
